Only some compounds are listed: those with a hit (about 19% of all), similar ones and a draw of the others.
IL1B secr inh: inflammasome signaling inhibition, IL-1 beta readout; THP-1 LPS/ATP IL-1B secretion, AlphaLISA, 16 h; active compounds read low; activity change, % at 57.5 µM; 360,000 compounds, 4.7% hits; AID 743279; in the data active = activity change below about -50%; inconclusive = mostly about -30% to -49%; note: % is set by controls: 0 for no effect and ±100 for the full control effect
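Secreted IL-1B measured by AlphaLISA bead assay after 16 h compound exposure of THP-1 cells; compounds (final up to 57.5 uM) added 1 h before LPS (250 ng/mL) and ATP (1.25 mM) stimulation; lower signal means less secretion.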
DT40 TDP1 no CPT: qHTS for Inhibitors of human tyrosyl-DNA phosphodiesterase 1 (TDP1): qHTS in cells in absence of CPT; DT40 Tdp1-/- hTDP1 cells, no CPT, ATP luminescence, 48 h; Potency, µM (titrated, usually from 46.2 µM), inactives show at the top dose activity change, negative = growth inhibition, most hits filed as inhibitors; 420,000 compounds, 15% hits; AID 686978, 2013; note: potency is the fitted concentration of half-maximal effect; % is set by controls: 0 for no effect and ±100 for the full control effect; nearly all actives have a fitted effect of over 55% in size
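Seeded 400 DT40-hTDP1 cells/well (vehicle DMSO, no 20 nM CPT); pinned compounds; ≥48 hr at 37 °C; CellTiter-Glo luminescence as viability measure.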
TDP1 inh: inhibitors of human tyrosyl-DNA phosphodiesterase TDP1; AID 485290; recombinant TDP1, AlphaScreen DNA substrate cleavage; Potency, µM (highest dose often 130 µM), for the others: top-dose activity change, negative = inhibition, hits mostly inhibitors; 350,000 compounds, 0.28% hits; Q9NUW8; note: potency is the fitted concentration of half-maximal effect; % is set by controls: 0 for no effect and ±100 for the full control effect; nearly all actives have a fitted effect of over 40% in size
Target sequence (Q9NUW8 whole entry, looked up): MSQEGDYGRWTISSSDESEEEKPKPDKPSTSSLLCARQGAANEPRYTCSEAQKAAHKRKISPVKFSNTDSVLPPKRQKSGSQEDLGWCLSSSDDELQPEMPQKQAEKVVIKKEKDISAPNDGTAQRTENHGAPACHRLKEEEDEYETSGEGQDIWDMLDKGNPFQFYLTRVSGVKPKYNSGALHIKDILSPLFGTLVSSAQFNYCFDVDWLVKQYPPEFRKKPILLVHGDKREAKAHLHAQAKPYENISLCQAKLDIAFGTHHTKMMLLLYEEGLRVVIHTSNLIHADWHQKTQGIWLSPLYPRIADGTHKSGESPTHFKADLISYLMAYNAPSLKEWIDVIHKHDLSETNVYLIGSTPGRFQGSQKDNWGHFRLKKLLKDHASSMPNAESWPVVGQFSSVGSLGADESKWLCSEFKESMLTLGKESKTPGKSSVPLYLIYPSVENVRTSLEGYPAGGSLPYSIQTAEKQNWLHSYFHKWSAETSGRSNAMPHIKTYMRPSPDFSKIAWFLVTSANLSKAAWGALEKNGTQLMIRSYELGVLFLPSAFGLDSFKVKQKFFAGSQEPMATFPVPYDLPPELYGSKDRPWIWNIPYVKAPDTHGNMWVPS
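Steps: enzyme plus compound, 15 min RT; add biotin/phosphotyrosine-FITC oligonucleotide (15 nM final), react 5 min; add donor/acceptor beads (10 ug/ml final), 10 min; read AlphaScreen. Tdp1 at 1 nM final.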
HepG2 viability: kills HepG2 cells in TGF-b inhibitor counter-screen | HepG2 CAGA-GFP viability, ATP luminescence, 18 h | Potency, µM (series often up to 46.1 µM), for the others: at the highest dose activity change, negative = cytotoxicity, usual class: cytotoxic | 410,000 compounds, 0.76% hits; note: potency is the fitted concentration of half-maximal effect
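HepG2 CAGA-GFP cells (1000/well, DMEM with 1% FBS) received compound, then TGF-beta at 500 pg/mL final, and were incubated 18 hours at 37 degrees C. Viability was read by CellTiter-Glo luminescence. Media-only wells were set as complete cell-killing and DMSO as no toxicity.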
DT40 TDP1 CPT: growth inhibition of DT40 Tdp1-/-;hTDP1 cells with camptothecin (screen for TDP1 inhibitors) | chicken DT40 Tdp1-/-;hTDP1 cells + 20 nM CPT, ATP luminescence, 48 h | Potency, µM (titrated, usually from 46.2 µM), without a hit: at the highest dose activity change, negative = growth inhibition, actives largely listed as inhibitors | 420,000 compounds, 12% hits | AID 686979; note: potency is the fitted concentration of half-maximal effect; % is set by controls: 0 for no effect and ±100 for the full control effect; nearly all actives have a fitted effect of over 55% in size
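Chicken DT40 Tdp1-/- cells stably complemented with human TDP1 were seeded at 400 cells/well in medium containing 20 nM camptothecin, exposed to pin-transferred compounds, and grown at 37 °C for at least 48 hr. Viability was read as ATP luminescence.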
TGFb inhibitor: blocks TGF-b signaling; HepG2 CAGA-GFP TGF-b/SMAD3 reporter, GFP fluorescence, 18 h; TGF-beta stimulated, 500 pg/mL final; Potency, µM (series often up to 46.1 µM), for inactives: at the top dose activity, negative = inhibition, most hits filed as inhibitors; 410,000 compounds, 1.2% hits; AID 588855; note: potency is the fitted concentration of half-maximal effect; % is set by controls: 0 for no effect and ±100 for the full control effect; nearly all actives have a fitted effect of over 65% in size
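Smad-responsive CAGA-GFP expression was quantified in HEPG2 cells exposed to compounds and 500 pg/mL final TGF-beta for 18 h at 37 degrees C; unstimulated wells defined full inhibition.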
The depositor's hits bear a star; ? = inconclusive; . = no result given. Unless noted, calls come from the whole dose curve; as a rule, active = well fitted curve in the direction sought with a large enough effect; inconclusive = small, poorly fitted or top-dose-only effect, or another doubt; inactive = no such curve, though single readings can be large; an effect the other way counts as inactive or inconclusive.

SMILES	IL1B secr inh	DT40 TDP1 no CPT	TDP1 inh	HepG2 viability	DT40 TDP1 CPT	TGFb inhibitor
COc1cccc(CN2CCC(Oc3ccc(C(=O)N4CCCCC4)cc3)CC2)c1	-15.2	-10.9%	2.7%	-29.2%	-21.4%	-18.6%
O=C1C=C(Nc2ccc(O)cc2)C(=O)c2ccccc21	-12.8	13µM*	?	11.2µM*	14.6µM*	10µM*
COc1ccc(CN(C)C(=O)c2ccc(NS(=O)(=O)c3ccc(C)c([N+](=O)[O-])c3)cc2)c(OC)c1OC	-28.1	-29.0%	.	19.7%	?	?
CCOc1cccc(-c2nnc3sc(-c4cccs4)nn23)c1	-12.6	13µM*	4.2%	-9.4%	14.6µM*	-10.8%
Oc1ccccc1/C=N/Nc1nc2ccccc2o1	48.9	2.91µM*	2.4%	-13.7%	3.26µM*	?
COc1ccccc1NC(=O)CSc1ncc(CO)n1Cc1ccc(F)cc1	-7.8	?	4.0%	-17.1%	?	?
CCC(=O)c1ccc(OCC(O)CN2CCN(S(=O)(=O)c3ccc(NC(C)=O)cc3)CC2)cc1 (stereo unspecified)	-10.7	-15.3%	.	5.0%	-25.6%	-6.6%
O=C(Oc1ccc(N(Cc2cccs2)C2=NS(=O)(=O)c3ccccc32)cc1)c1ccccc1	6.6	23.1µM*	0.5%	-15.1%	?	12.2%
CCOC(=O)C1(CCOc2ccccc2)CCN(Cc2cc(OC)ccc2OC)CC1	-7.3	14.6µM*	.	-55.3%	?	?
CCCC1=C(C(=O)OCC)C(c2ccc(N(C)C)cc2)n2ncnc2N1 (stereo unspecified)	16.8	25.9µM*	-10.8%	-20.0%	?	4.0%
Cn1c(SCc2ccccc2Cl)nc(=O)c2c1NC(=O)CC2c1cc(F)ccc1F (stereo unspecified)	.	?	-2.6%	-20.7%	?	-0.6%
COc1ccccc1NC(=S)NC(=O)C1CC1	-10.3	-20.1%	5.3%	13.4%	1.0%	-3.9%
CC(C)[C@@H](CC(=O)N[C@@H]1CCNC[C@H]1C(=O)N[C@H](CC(=O)N[C@@H](CCC(=O)O)CC(=O)O)Cc1ccccc1)NC(=O)C[C@H](CO)NC(=O)[C@@H]1CCCC[C@H]1N	.	.	-8.1%	.	.	.
Cc1c(NC(=S)NC(NC(=O)C(C)C)C(Cl)(Cl)Cl)c(=O)n(-c2ccccc2)n1C (stereo unspecified)	24.6	14.6µM*	0.0%	-1.5%	14.6µM*	-2.1%
CCOc1ccccc1CNC(=O)C1CCN(S(=O)(=O)c2ccc3c(ccn3C)c2)CC1	.	?	5.3%	-7.1%	?	1.6%
Cc1ccc(NC(=O)CN(C)C(=O)c2ccccc2Sc2ccccc2C#N)cc1	-19.7	14.6µM*	-2.7%	-14.8%	?	-2.0%
CCOC(=O)C1CCCN(C(=O)Cc2ccc(OC)c(OC)c2)C1 (stereo unspecified)	-14.3	-7.1%	4.5%	-36.6%	-4.6%	9.7%
CNc1oc(-c2ccccc2Cl)nc1P(=O)(c1ccccc1)c1ccccc1	-78.5*	14.6µM*	7.0%	1.5%	?	?
CCOC(=O)c1c(C)[nH]c(C2=NNC(=Nc3ccc(OCC)cc3)SC2)c1C	-52.4*	16.4µM*	10.3%	4.2%	16.4µM*	-56.1%
CN(c1ccc(C(=O)Nc2cccnc2)cc1)S(=O)(=O)c1ccccc1	13.0	-25.8%	-2.6%	-0.7%	-1.1%	0.5%
CC(NS(=O)(=O)c1ccc(OCC(=O)Nc2cccc([N+](=O)[O-])c2)cc1)c1ccccc1 (stereo unspecified)	-4.2	20.6µM*	5.3%	-9.5%	?	?
O=S(=O)(c1ccc2c(c1)OCCO2)N1CCC(c2nc3ccccc3[nH]2)CC1	-4.7	?	5.2%	-19.1%	?	-19.4%
CN(C(=O)c1cccc(NC(=O)Cc2cccc(NC(=O)C3CCN(C(=O)CCc4ccccc4)CC3)c2)c1)C1CC1	-17.3	23.1µM*	.	7.7%	-96.2%	-27.8%
O=C(C1CC(=O)N(c2ccccc2F)C1)N1CCOCC1 (stereo unspecified)	-7.3	-7.9%	0.5%	8.6%	20.6%	11.7%
COc1cccc(C2NC(=O)c3n[nH]c(-c4cccs4)c32)c1 (stereo unspecified)	.	?	0.0%	-2.2%	?	-12.5%
SMILES	IL1B secr inh	DT40 TDP1 no CPT	TDP1 inh	HepG2 viability	DT40 TDP1 CPT	TGFb inhibitor
O=[N+]([O-])c1ccccc1-c1cc(-c2ccccc2O)n[nH]1	-74.1*	?	-11.3%	-16.2%	?	?
Cc1cccc(NC(=O)C(=O)NCCc2csc(-c3ccc(C(F)(F)F)cc3)n2)c1C	.	-25.8%	-2.2%	0.1%	-27.4%	5.3%
CC(C)(C)OC(=O)N1CCC(c2c(C(=O)NCCN3CCOCC3)cnn2-c2cccc(Cl)c2)CC1	.	?	-1.1%	-23.5%	?	-30.9%
Cn1c(CCN2CCCC2)nc2cc(NS(=O)(=O)c3ccc(F)cc3)ccc21	-56.2*	?	.	-38.5%	?	?
COc1cc2nc(NCCC(C)C)n3nc(-c4ccccc4)nc3c2cc1OC	.	?	2.9%	-1.0%	?	7.8%
COc1ccc(OC)c(-n2c(SCC(C)=O)nnc2-c2cccc(S(=O)(=O)N(C)C)c2)c1	17.6	-18.4%	1.0%	-7.8%	-14.7%	1.8%
CS(=O)(=O)N1CCC2(CCCN(c3ccccn3)C2)CC1	.	-25.9%	.	.	-25.1%	.
O=c1cc(N2CCCCC2)c(-c2ccccc2)nn1Cc1ccccc1	-99.5*	?	0.0%	2.5%	?	?
Cc1cccc(-n2c(SCC(=O)N3CC(=O)Nc4ccccc43)nc3ccccc3c2=O)c1	?	23.1µM*	7.2%	-7.7%	?	-5.6%
O=C(NCC1CC1)c1cccc2c1C(=O)c1ccc(N3CCCC3)cc1S2(=O)=O	-13.1	?	0.8%	2.8%	?	-14.4%
NC(=O)c1ccccc1NC(=O)CN1CCN(Cc2ccccc2)CC1	9.2	-2.9%	.	-4.3%	-8.0%	-2.5%
O=C(NCc1ccc(F)cc1)C1CCN(c2ncnc3c2nc2n3CCCCC2)CC1	.	?	3.7%	0.2%	-6.5%	?
COc1cccc(NC(=O)CCC2CCN(C(=O)C3CC=CCC3)CC2)c1 (stereo unspecified)	9.0	?	5.5%	-2.2%	?	-1.4%
CCN(CC)c1ccc(/C=N/N=C(c2ccccc2)c2ccccc2)c(O)c1	-23.2	20.6µM*	-2.4%	-26.8%	?	-0.3%
Cc1ccc(S(=O)(=O)N2CCOCC2)cc1NC(=O)CSc1nnc2cc(C)c3ccccc3n12	-20.8	23.1µM*	2.7%	1.3%	?	-16.0%
c1coc(C2=NCCc3ccccc32)c1	4.3	3.2%	.	-16.0%	-12.9%	3.8%
Cc1ccc2[nH]c3c(=O)n(CC(=O)N4CCCC(C)C4)ncc3c2c1 (stereo unspecified)	.	18.4µM*	2.1%	-20.5%	?	-3.1%

Bioassay records as filed in PubChem BioAssay.
